Screening results deposited in PubChem BioAssay by Broad Institute.
An excerpt weighted towards active compounds, which were near 1.5% of everything screened.
MLL AF4-AF9 inh = blocks AF4 peptide binding to human AF9; AlphaScreen, biotin-AF4 peptide binding to FLAG-AF9; inhibition, % at 10 µM; 350,000 compounds, 0.47% hits; AID 651704;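 active means every replicate reaching a set inhibition limit, whatever the replicate mean, cut at about 25% in these data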;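 further: 0% = plate neutral control median and 100% = total signal loss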
NSD2 HMT inh = inhibitors of human histone methyltransferase NSD2; NSD2 peptide methylation, AlphaScreen, 120 min; O96028; 310,000 compounds, 0.54% hits; inhibition, % at 12.5 µM; in the data active means inhibition above about 50%
RAD52 anneal inh = inhibitors of human RAD52 DNA annealing; P43351; recombinant RAD52 DNA annealing, FRET fluorescence; inhibition, % at 18.7 µM; 360,000 compounds, 0.46% hits;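 active means every replicate showing at least 50% inhibition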
Target sequence (P43351 whole entry, looked up): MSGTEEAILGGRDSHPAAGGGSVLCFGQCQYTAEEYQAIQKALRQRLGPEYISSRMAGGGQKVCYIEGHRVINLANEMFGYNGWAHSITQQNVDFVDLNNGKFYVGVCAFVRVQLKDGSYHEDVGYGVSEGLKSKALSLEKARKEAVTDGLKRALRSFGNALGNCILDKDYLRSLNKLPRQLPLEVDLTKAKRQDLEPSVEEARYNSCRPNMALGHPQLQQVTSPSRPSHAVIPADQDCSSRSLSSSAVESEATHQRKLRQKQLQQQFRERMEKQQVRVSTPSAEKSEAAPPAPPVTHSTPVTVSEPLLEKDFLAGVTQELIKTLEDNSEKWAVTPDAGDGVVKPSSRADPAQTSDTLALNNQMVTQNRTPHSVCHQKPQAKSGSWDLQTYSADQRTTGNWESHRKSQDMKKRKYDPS
miR-122 sensor = inhibitors of miR-122 in Huh7 cells. 340,000 compounds, 0.3% hits. Huh7 miR-122 Renilla luciferase sensor, 48 h; neutral wells = 0, positive control = 100. activation (reporter increase), % at 12.5 µM. AID 602342;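 active means mean replicate activation score at least 90 and every replicate individually at or above 90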;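 further: higher luciferase means less miR-122 activity so hits act as miR-122 inhibitors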
Casp6 inh = blocks human caspase-6 cleavage activity | P55212 | purified caspase-6, Z-VEID-R110 cleavage fluorescence | inhibition, % at 12.5 µM | 350,000 compounds, 0.53% hits | AID 686996;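 active means mean inhibition across replicates at least about 35%, with every replicate also reaching that limit, limit read from the data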;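 further: 0% = median of neutral control wells and 100% = no fluorescence left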
Active calls of the source: *; nt = no result shown; + = active, no number; ! = a repeat was not active; [ ] = another dose, or the depositor's remark.

SMILES	MLL AF4-AF9 inh	NSD2 HMT inh	RAD52 anneal inh	miR-122 sensor	Casp6 inh
COc1cc2c(cc1OC)/C(=C/C(=O)c1ccc(F)cc1)NCC2	10	11	8	4	44*
Cc1ccc2occ(C(c3nnnn3Cc3ccccc3)N3CCOCC3)c(=O)c2c1 (configuration not stated)	nt	67*	nt	-1	nt
O=C(C1CCCC1)N1CC(=O)N2[C@@H](CO)[C@H](c3ccc(C#Cc4cccc(F)c4)cc3)[C@@H]2C1	-15	nt	-38	nt	5
CCCNC(=O)[C@@]1(c2ccc([N+](=O)[O-])cc2)CC(=O)N(CC23CC4CC(CC(C4)C2)C3)[C@@H]1c1ccc(CO)cc1I	0	nt	3	nt	-1
Cc1noc(C)c1COc1ccccc1C(=O)N(C)CC(=O)Nc1ccc(F)c(F)c1F	0	2	-1	nt	53*
COc1ccccc1CNC(=O)C[C@H]1CC[C@H]2[C@@H](COc3ccc(NC(=O)Nc4ccc(F)c(F)c4)cc3C(=O)N2C)O1	0	nt	7	17[16.7 µM]	-1
COc1ccc2nc(C)cc(SCC(=O)N/N=C/c3cccc4ccccc34)c2c1	nt	3	nt	4	nt
O=S(=O)(Nc1cccc2ncccc12)c1cccs1	nt	nt	nt	234*	nt
O=C(CCCc1ccccc1)NCCCN1CCOCC1	nt	1	nt	-2	nt
O=c1[nH][nH]c2c(N=Cc3ccccc3O)ccc(F)c12	nt	nt	-15	-3	97*
CC(/C=C/c1ccco1)=N\NC(=O)c1cc(Cl)ccc1O	-2	5	-19	nt	52*
CN(C)CC#Cc1ccc([C@H]2[C@H]3CN(C(=O)c4cccnc4)CC(=O)N3[C@H]2CO)cc1	35*	nt	3	nt	1
O=C1c2sc3nc4n(c(=O)c3c2CCC1Br)CCCCC4 (configuration not stated)	nt	+	nt	-5	nt
Cc1ccc(NS(=O)(=O)c2cccc3nsnc23)cc1	2	2	-19	nt	2
Cc1noc(C)c1S(=O)(=O)Nc1ccc2c(c1)C(=O)N([C@H](C)CO)C[C@@H](C)[C@@H](CN(C)C(=O)Nc1ccc(F)cc1)O2	nt	nt	nt	-4[16.7 µM]	nt
COc1ccc2c3c([nH]c2c1)[C@H](CO)N(C(=O)NC(C)C)CC31CCN(C(=O)NC2CCCC2)CC1	-8	nt	18	nt	nt
O=c1[nH]c(=S)[nH]c2c1C(c1ccc(Br)cc1)c1c([nH]c(=S)[nH]c1=O)O2	-5	nt	-1	-5	96*
CC(C)Sc1nc2c(cnn2-c2ccc(F)cc2)c(=O)[nH]1	-4	nt	-3	-3	-4
C[C@@H]1CCCCO[C@@H](CN(C)C(=O)Nc2ccc(F)cc2)[C@@H](C)CN([C@H](C)CO)C(=O)c2cc(NC(=O)CCCN(C)C)ccc2O1	-2	nt	-13	16[16.7 µM]	0
COc1ccccc1OCc1nc(C#N)c(NCCCn2ccnc2)o1	4	-6	-27	0	-17
O=[N+]([O-])c1ccc2c(c1)N([O-])C1(CCCCC1)[N+]2=O	5	84*	-5	nt	34
COc1ccc(CN(C)C[C@H]2OCCCC[C@H](C)Oc3ccc(NC(=O)Nc4ccc(C(F)(F)F)cc4)cc3C(=O)N([C@H](C)CO)C[C@@H]2C)cc1	4	nt	53*	-30[16.7 µM]	0
Cc1cccc(NC(=O)CN2CCCCCC2)c1	1	0	1	nt	-3
COc1ccc(CCNC(=O)c2c(C)noc2C)cc1	1	1	-4	-3	50*
O=C(COc1ccc(F)cc1Cl)Nc1cc(S(=O)(=O)N2CCOCC2)ccc1N1CCCCC1	0	-6	-123	5	-2
SMILES	MLL AF4-AF9 inh	NSD2 HMT inh	RAD52 anneal inh	miR-122 sensor	Casp6 inh
CC1CC(C)CN(S(=O)(=O)c2ccc(F)c(C(=O)NC3CCCCC3C)c2)C1 (configuration not stated)	-2	-1	-6	3	62*
COc1cc(C)c(Cl)c(C)c1S(=O)(=O)NCc1cccnc1	nt	-1	nt	121*	nt
CC(NC(=O)CN1c2cccc3cccc(c23)S1(=O)=O)c1ccc(S(N)(=O)=O)cc1 (configuration not stated)	7	3	-13	3	56*
CN1C(=O)c2cc(NC(=O)c3cccc(F)c3)ccc2OC[C@H]2O[C@H](CC(=O)N3CCc4ccccc4C3)CC[C@H]21	0	nt	0	-37[16.7 µM]	-2
CS(=O)(=O)N(CC(=O)N1CCCC1)Cc1ccc(Cl)cc1	nt	-2	nt	nt	nt
O=C(N[C@@H]1CC[C@@H](CCNS(=O)(=O)c2ccc(F)cc2)O[C@@H]1CO)c1cccnc1	-1	nt	-18	nt	0
O=C1O[C@@H](c2ccccc2)[C@@H](c2ccccc2)N2[C@@H](c3ccc(O)cc3)[C@]3(C(=O)Nc4ccccc43)[C@@H](C(=O)N3CCCCCCC3)[C@H]12	0	nt	58*	nt	0
O=C(C[C@H]1CC[C@H]2[C@@H](COC[C@H](O)CN2S(=O)(=O)c2ccc(F)cc2)O1)NCC1CCCCC1	28*	nt	66*	-3[16.7 µM]	0
CCCCn1c(NCc2ccc(N(C)C)cc2)nc2ccccc21	29*	13	-19	-2	0
CCC(=O)Nc1ccc2c(c1)C(=O)N(C)C[C@@H](OC)[C@H](C)CN(Cc1ccccc1F)[C@@H](C)CO2	30*	nt	-17	nt	-1
Nc1cccc2c1C(=O)N(Cc1cccc(Cl)c1)C2=O	-13	26	-30	nt	1
C[C@H](O)C#Cc1ccc2c(c1)O[C@@H](CN(C)C(=O)CC1CC1)[C@@H](C)CN([C@H](C)CO)S2(=O)=O	1	nt	6	-9[16.7 µM]	1
COCc1cn(CC[C@@H]2CC[C@@H](NC(=O)CCN3CCCCC3)[C@@H](CO)O2)nn1	-10	nt	-1	nt	-1
CC(C)(O)c1[nH]c2ccc(C#N)cc2c1C(C)(C)O	46*	nt	-10	nt	-2
COc1ccccc1/C=C/C(=O)/C=C/c1ccccc1O	0	1	-17	126*	1
O=C(/C=C/c1ccco1)Nc1ccc(-c2nc3ccccc3[nH]2)cc1	nt	0	nt	101*	nt
C[C@@H]1CN([C@H](C)CO)C(=O)Cc2cc(NC(=O)CCCN(C)C)ccc2O[C@H]1CN(C)Cc1ccc(-c2ccccc2)cc1	7	nt	73*	-9[16.7 µM]	4
O=C(O)C1Nc2c(O)cc(Cl)c([N+](=O)[O-])c2C2C=CCC12 (configuration not stated)	18	nt	3	nt	98*
CO[C@@H]1CN(C)C(=O)c2cc(NC(=O)C3CC3)ccc2OC[C@@H](C)N(C(=O)c2ccccc2F)C[C@H]1C	0	nt	-13	nt	-3
CCCNC(=O)N1CC2(CCN(Cc3cccc(F)c3)CC2)c2c([nH]c3cc(OC)ccc23)[C@@H]1CO	12	nt	6	nt	-1
CN(C)C(=O)c1ccc(-c2ccc3c(c2)[C@H]2[C@H](CCN2C(=O)c2cnccn2)[C@@H](CO)N3)cc1	2	nt	-10	-6[16.7 µM]	-1
CCc1ccc(NS(=O)(=O)c2ccc(OC)c3ncccc23)cc1	0	3	-12	173*	-1
C[C@@H]1CN([C@H](C)CO)C(=O)c2cc(C#CC3CC3)cnc2O[C@H]1CN(C)C(=O)C1CCCCC1	nt	nt	nt	-5[16.7 µM]	nt
